# Reference: PubChem BioAssay AID1053144 (Broad Institute, 2014)
# Screen size: about 3,400 compounds; about 160 (4.7%) were called active.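 How the source made its calls: active means fitted curve reaches 30% activation at a concentration no higher than the top valid tested dose, luminescence rising; inconclusive means no clear call, values can overlap the other calls; inactive means signal moving opposite to the expected increase, plus the rest.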 These entries were drawn from the full list. Measured potencies and affinities stand elsewhere.
# Experiment: Wnt/beta-catenin signaling activators, dose response, cell-based, iPS-derived NPC, luciferase, Wnt3a, cherry-pick (AID 1053144);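 further: Wnt3a stimulus is conditioned medium from Wnt3a-transfected mouse L cells at 5% in well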
# Settings: NPC TCF/LEF luciferase reporter, Wnt3a EC25, 24 h; series mostly up to 26 µM
row,Structure (SMILES),activation
1,COc1ccc(-c2nc3c4ccccc4[nH]c(=O)n3n2)cc1,inactive
2,O=C(NCC(=O)N1CCCCC1)c1sc2ccccc2c1Cl,inactive
3,O=C(Nc1nccs1)c1sc2cc(Cl)ccc2c1Cl,inactive
4,C/C(=C\c1ccccc1)C(=O)NCc1ccco1,inactive
5,O=C(NN1C(=O)C2C3c4ccccc4C(c4ccccc43)[C@@H]2C1=O)c1ccccc1 (some centres undefined),inactive
6,CCOC(=O)c1cccc(COC(=O)c2cccc(-c3nnc(-c4ccccc4)o3)c2)c1,inactive
7,CN(CC(=O)Nc1ccc(F)cc1)C(=O)COC(=O)c1cccc(N(C)C)c1,inactive
8,COc1ccc(/C=C2\CCC(C3CCCC3)C2=O)cc1OC (centres undefined),inactive
9,Cc1cc(C)n(-c2nc3ccccc3s2)n1,inactive
10,CN(C)c1ccc(-c2ccc3c(=O)c4ccccc4n(C)c3c2)cn1,inactive
11,O=C(COn1nnc2ccccc21)NCC1CCCCC1,inactive
12,O=C(NNS(=O)(=O)c1ccccc1)C1CCN(S(=O)(=O)c2ccccc2)CC1,inactive
13,O=C(c1ccc(F)cc1)c1cc2ccccc2o1,inactive
14,O=C(Nc1ccccc1)c1cc2ccccc2o1,inactive
15,COc1ccc(/C=C2/CCc3ccccc3C2=O)cc1OC,inactive
16,O=C(/C(=C/c1ccc(Cl)cc1)c1nc2ccccc2[nH]1)c1ccccc1,inactive
17,Cc1ccc(/C=C/C(=O)c2nc3ccccc3[nH]2)cc1,inactive

row,Structure (SMILES),activation
1,Nc1c(C(=O)Nc2ccc(Cl)cc2)oc2ccccc12,inactive
2,CCc1nnc(NC(=O)/C=C/c2ccco2)s1,inactive
3,CCOc1ccc(CCNC(=O)COC(=O)c2cccc(N(C)C)c2)cc1OCC,inactive
4,O=C(/C=C/c1ccco1)Nc1ccccc1C(=O)O,inactive
5,CCOc1ccc(CCNC(=O)COc2cc(=O)n(C)c3ccccc23)cc1OCC,inactive
6,CC(C)(C)c1ccc(/C=C/C(=O)Nc2cccnc2)cc1,inactive
7,Cc1cc(C(=O)COC(=O)c2ccc(O)cc2)c(C)n1CC(F)(F)F,inactive
8,C(=C\c1cc(/C=C/c2ccccc2)ncn1)/c1ccccc1,inactive
9,COc1ccc(C(=O)/C=C/c2ccccc2C(F)(F)F)cc1,inactive
10,COC(=O)c1ccc(NC(=O)Cc2ccccc2)cc1,inactive
11,CCCCOC(=O)Nc1ccc(N2CCCCC2)cc1,inactive
12,COc1ccc(/C=C(/NC(=O)c2ccccc2Cl)C(=O)O)cc1,inactive
13,Cc1nc(Nc2ccccc2)sc1C(=O)c1ccccc1,inactive
14,O=C(O)Cc1sc(Nc2ccccc2)nc1-c1cccs1,inactive
15,O=C(Nc1ccc(Cl)cc1)Nc1ccccc1C(=O)NCc1ccco1,inactive
16,Cc1ccsc1C(=O)OCc1cc(=O)n2ccsc2n1,inactive
17,COC(=O)CNc1c(-c2ccccn2)nc2ccc(Br)cn12,inactive
